Holding throughout (set-up): scale not given: direction of the effect not stated beside the values
Test [1] deals with Protein translocase subunit SecA (Escherichia coli (strain K12)) (UniProt P10408). Nature of the test: Assay to Identify E. coli SecA ATPase Inhibitors. It is filed as functional. Conditions: 30 µM.
Test [2] deals with T1, Ubiquitin-activating enzyme e1, putative (Leishmania donovani (strain BPK282A1)) (UniProt E9BSI1).
T1 sequence (whole entry): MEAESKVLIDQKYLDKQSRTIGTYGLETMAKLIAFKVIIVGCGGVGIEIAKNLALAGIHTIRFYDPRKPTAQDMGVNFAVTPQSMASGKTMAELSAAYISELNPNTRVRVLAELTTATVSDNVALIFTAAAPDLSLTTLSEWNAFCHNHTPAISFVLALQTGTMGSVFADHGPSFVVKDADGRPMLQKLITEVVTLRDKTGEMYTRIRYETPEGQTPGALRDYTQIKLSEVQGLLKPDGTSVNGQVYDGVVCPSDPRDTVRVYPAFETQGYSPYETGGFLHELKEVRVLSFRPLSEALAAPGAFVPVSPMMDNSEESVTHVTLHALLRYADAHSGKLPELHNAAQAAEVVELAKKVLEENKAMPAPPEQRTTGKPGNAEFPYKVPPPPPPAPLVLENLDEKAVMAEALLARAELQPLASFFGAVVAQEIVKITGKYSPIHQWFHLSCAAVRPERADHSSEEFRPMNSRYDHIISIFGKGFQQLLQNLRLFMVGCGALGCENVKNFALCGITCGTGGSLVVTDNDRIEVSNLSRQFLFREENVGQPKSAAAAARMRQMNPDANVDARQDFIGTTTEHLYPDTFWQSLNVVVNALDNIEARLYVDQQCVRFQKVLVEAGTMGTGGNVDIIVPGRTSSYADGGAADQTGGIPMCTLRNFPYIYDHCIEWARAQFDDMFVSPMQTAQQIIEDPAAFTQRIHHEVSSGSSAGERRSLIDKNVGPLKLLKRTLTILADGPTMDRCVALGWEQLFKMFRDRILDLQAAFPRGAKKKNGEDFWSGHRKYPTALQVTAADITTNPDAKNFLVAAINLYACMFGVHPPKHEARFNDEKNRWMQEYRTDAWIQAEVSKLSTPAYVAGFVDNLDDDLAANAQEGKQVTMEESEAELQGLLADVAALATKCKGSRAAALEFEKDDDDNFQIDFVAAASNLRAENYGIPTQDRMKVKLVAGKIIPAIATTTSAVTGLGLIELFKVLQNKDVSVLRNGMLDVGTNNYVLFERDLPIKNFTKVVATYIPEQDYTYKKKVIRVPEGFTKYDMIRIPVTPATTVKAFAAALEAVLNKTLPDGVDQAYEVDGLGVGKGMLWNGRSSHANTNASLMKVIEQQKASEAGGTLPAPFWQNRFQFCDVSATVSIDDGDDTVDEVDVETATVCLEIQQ
Kind of test: Leishmania donovani Ubiquitin Activating Enzyme (LdE1). It is filed as functional. Conditions: 30 µM.

The target of test [3] is AMP-activated protein kinase, AMPK (Homo sapiens) (UniProt P54646+O43741+P54619+Q9UGJ0+Q9Y478+Q13131+Q9UGI9). Nature of the test: AMP-dependent Kinase enzyme assay. An in vitro enzyme assay that detects ADP turnover that is directly proportional to AMPK activity. This uses naive AMPK that is activated during the assay with MK-8722. It is filed as functional. Conditions: 30 µM.

Test [4] deals with Sialic acid-binding Ig-like lectin 9 (Homo sapiens) (UniProt Q9Y336). Kind of test: Hs-Siglec9 ALPHAscreen SOP 20170721. The conditions noted are these: 10 µM.
The subject of another test is Trypanosoma cruzi. Nature of the test: Trypanosoma cruzi phosphomannomutase and mannose-1-phosphate guanylyltransferase assay. It is filed as functional. The conditions noted are these: 10 µM.
The target of test [5] is T2, Arginase-2, mitochondrial (Homo sapiens) (UniProt P78540).
T2 sequence (whole entry): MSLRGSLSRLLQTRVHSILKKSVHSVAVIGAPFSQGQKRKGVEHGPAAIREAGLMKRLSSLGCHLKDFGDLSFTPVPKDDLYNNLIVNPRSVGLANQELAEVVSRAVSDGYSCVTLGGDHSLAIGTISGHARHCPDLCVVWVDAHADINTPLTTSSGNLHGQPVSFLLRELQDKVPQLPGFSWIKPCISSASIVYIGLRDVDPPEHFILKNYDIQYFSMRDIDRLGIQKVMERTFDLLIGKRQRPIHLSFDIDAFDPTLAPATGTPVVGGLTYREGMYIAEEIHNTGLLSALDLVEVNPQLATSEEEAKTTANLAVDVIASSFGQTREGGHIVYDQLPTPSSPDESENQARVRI
Kind of test: in vitro enzyme assay to detect the production of urea directly proportional to the activity of Arginase II. Also: in the data most compounds retested in dose-response had high values. It is filed as functional. The conditions noted are these: 33.3 µM.

For test [6], the target named is T3, Proteasome subunit beta (Trypanosoma cruzi) (UniProt O96673).
T3 sequence (whole entry): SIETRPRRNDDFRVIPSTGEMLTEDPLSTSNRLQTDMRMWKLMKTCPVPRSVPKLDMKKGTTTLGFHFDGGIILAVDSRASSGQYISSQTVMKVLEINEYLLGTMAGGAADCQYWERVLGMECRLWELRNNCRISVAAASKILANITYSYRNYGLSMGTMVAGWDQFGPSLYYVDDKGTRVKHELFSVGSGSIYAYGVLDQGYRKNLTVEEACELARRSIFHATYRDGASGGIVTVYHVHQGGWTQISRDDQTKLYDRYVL
Nature of the test: Trypanosoma cruzi proteasome chymotrypsin-like activity (TcProtChymo) assay. Also: in the data most compounds retested in dose-response had high values. It is filed as functional. The conditions noted are these: 9.37 µM.

The next test is filed under the species Homo sapiens. Nature of the test: To identify inhibition of the IFN signalling (Jak-Stat) pathway via expression of an eGFP reporter gene under the control of an IFN-stimulated response element (ISRE) containing MxA promoter. It is filed as functional. The conditions noted are these: 30 µM.
The target in test [7] is T4, Tyrosyl-tRNA synthetase, putative (Trypanosoma cruzi (strain CL Brener)) (UniProt Q4DSP6).
T4 sequence (whole entry): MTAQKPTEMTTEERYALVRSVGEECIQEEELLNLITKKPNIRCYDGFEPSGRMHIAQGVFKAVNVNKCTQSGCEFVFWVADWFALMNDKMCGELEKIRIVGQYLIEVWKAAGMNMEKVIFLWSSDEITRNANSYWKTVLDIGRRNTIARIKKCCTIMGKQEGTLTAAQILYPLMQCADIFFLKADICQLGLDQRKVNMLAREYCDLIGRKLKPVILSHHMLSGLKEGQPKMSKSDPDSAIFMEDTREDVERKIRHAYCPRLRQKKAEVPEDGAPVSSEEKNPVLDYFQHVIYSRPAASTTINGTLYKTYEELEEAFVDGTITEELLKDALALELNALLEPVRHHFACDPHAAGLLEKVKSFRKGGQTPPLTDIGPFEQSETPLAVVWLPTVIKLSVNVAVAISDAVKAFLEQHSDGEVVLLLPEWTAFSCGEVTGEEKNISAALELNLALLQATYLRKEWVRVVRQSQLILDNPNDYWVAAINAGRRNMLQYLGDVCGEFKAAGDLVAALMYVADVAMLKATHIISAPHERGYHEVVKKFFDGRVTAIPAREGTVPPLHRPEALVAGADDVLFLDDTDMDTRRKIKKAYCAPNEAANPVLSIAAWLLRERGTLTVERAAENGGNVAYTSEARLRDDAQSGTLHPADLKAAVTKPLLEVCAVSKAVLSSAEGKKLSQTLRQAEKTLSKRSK
Nature of the test: Trypanosoma cruzi tyrosyl tRNA synthetase (TcYRS) _High Tyrosine SOP. Also: in the data most compounds retested in dose-response had high values. The class given is functional. Conditions: 30 µM.

Test [8] addresses T4, Tyrosyl-tRNA synthetase, putative (Trypanosoma cruzi (strain CL Brener)). Kind of test: Trypanosoma cruzi tyrosyl tRNA synthetase (TcYRS) SOP. The conditions noted are these: 30 µM. It is filed as functional.
The target of test [9] is Chromo domain-containing protein 1 (Saccharomyces cerevisiae (strain ATCC 204508 / S288c) (Baker's yeast)) (UniProt P32657). Nature of the test: ScCHD-1 Enzyme Inhibition Assay. Also: in the data most compounds retested in dose-response had high values. It is filed as functional. The conditions noted are these: 30 µM.

Structures are written as SMILES. For some of these results: Potency and affinity values are given separately.

Chain of Chromo domain-containing protein 1 (Saccharomyces cerevisiae (strain ATCC 204508 / S288c) (Baker's yeast)) (P32657 whole entry, the tested form may be a part): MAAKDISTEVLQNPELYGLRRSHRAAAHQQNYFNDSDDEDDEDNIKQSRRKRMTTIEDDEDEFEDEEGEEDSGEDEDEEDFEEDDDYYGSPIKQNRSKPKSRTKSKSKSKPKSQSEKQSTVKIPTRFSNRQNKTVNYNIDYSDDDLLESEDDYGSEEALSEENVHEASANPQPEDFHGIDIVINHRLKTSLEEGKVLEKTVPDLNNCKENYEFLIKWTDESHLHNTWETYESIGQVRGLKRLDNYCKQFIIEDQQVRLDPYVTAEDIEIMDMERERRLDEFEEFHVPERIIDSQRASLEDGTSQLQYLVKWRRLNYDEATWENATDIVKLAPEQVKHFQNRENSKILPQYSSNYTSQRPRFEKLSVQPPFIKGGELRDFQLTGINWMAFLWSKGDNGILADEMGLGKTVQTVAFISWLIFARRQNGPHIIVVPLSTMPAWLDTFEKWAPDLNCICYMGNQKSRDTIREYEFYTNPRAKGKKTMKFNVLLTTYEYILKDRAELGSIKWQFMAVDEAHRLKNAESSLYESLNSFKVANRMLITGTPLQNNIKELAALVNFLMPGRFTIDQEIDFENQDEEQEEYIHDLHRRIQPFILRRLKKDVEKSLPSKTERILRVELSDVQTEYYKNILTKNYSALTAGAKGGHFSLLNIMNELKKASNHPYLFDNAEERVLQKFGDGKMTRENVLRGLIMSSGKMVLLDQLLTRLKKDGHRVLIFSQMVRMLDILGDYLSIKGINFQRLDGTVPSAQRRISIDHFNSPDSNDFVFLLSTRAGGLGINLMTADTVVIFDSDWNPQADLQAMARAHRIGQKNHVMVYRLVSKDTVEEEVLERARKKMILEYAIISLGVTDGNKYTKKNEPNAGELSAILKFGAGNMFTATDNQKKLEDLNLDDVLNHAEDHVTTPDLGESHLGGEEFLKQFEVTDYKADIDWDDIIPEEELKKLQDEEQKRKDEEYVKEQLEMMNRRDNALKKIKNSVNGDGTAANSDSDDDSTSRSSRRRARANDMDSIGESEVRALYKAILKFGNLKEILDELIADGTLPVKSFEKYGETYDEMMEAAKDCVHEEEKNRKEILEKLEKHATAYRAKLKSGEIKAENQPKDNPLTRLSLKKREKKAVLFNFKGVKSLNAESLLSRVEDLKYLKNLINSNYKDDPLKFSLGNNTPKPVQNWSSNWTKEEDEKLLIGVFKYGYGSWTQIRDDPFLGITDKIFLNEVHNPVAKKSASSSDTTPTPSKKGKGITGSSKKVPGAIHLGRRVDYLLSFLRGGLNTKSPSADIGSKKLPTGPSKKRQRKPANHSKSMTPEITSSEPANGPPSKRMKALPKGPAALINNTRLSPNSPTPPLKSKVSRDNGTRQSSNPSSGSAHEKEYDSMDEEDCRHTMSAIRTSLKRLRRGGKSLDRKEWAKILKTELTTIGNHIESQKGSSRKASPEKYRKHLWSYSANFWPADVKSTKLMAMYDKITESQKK
Chain of Sialic acid-binding Ig-like lectin 9 (Homo sapiens) (Q9Y336 whole entry): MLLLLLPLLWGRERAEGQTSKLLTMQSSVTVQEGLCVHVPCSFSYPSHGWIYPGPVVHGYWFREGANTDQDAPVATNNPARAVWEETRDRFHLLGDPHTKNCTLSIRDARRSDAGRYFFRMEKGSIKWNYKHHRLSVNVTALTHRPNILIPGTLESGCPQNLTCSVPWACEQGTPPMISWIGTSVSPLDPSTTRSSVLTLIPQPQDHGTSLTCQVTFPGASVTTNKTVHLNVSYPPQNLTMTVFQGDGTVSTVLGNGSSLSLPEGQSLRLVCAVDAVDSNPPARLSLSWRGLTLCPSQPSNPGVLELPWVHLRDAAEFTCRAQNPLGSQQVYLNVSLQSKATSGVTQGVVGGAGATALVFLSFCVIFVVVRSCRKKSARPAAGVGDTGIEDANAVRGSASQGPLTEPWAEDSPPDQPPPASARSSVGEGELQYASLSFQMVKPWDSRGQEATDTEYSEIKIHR
Chain of Protein translocase subunit SecA (Escherichia coli (strain K12)) (P10408 whole entry): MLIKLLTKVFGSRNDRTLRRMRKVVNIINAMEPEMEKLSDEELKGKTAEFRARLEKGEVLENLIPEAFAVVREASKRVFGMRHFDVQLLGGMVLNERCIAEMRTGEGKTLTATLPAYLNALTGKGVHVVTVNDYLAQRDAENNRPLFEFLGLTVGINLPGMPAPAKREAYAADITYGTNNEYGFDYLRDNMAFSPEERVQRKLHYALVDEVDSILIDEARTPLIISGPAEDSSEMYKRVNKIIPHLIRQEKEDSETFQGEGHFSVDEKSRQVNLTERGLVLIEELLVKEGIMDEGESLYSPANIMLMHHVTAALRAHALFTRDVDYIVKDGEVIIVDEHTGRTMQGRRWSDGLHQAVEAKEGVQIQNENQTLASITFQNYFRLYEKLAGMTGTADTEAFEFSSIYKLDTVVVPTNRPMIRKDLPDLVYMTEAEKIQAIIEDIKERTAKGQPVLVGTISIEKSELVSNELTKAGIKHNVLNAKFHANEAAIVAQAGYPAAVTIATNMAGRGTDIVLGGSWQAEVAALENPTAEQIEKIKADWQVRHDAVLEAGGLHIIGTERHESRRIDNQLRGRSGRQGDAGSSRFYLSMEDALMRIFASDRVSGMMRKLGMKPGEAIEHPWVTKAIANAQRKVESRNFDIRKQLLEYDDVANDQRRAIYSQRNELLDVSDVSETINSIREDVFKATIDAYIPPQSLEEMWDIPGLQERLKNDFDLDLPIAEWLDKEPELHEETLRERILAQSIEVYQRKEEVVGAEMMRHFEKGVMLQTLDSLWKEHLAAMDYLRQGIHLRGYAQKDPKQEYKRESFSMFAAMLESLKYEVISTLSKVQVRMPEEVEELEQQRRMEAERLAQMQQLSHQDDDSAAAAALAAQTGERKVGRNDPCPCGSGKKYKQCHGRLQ

For `COC(=O)c1sccc1S(=O)(=O)N1CCC(Oc2ncccc2Cl)CC1`, the Percent Effect is -6.92% in test [1]; -8.22% in test [2]; 18.7% in test [3]; 1.08% in [4]; 4.9% with Trypanosoma cruzi; -0.455% in test [5]. Moreover, the Percent Effect is 3.02% in [6]; 35.1% in the test filed under Homo sapiens; -19.4% in test [7]; -20% in test [8]; -1.89% in test [9].
Take `CSCCCN1CCCC1c1noc(C)n1` (stereo not drawn): the Percent Effect in test [1] was -0.0492%; in test [2], 13.2%; in test [3] it was -11.1%; in test [4] it was -5.04%; with Trypanosoma cruzi, 6.39%; in test [5] it was 8.43%. The Percent Effect was 23.7% in [6]; 19.4% in the test listed under Homo sapiens; 14.2% in test [7]; 21.9% in [8]; -9.94% in test [9].
`CC1Cc2ccccc2N1Cc1occc1C(=O)OCC(N)=O` (stereo not drawn): the Percent Effect is -4.31% in test [1]; 11% in test [2]; 7.16% in test [3]; 10.7% in test [4]; 4.56% in the test with Trypanosoma cruzi; -3.99% in [5]. For the same molecule, the Percent Effect in test [6] was 5.91%; in the test filed under Homo sapiens it was 17%; in test [7], 8.33%; in [8], 13.6%; in test [9] it was -3.53%.
In the case of `CCOC(=O)NC(C(=O)NCc1ccc(N2CCCCC2)nc1)C(C)C` (stereo not drawn), the Percent Effect was -0.611% in [1]; 13.5% in test [2]; -4% in [3]; -4.82% in [4]; -5.94% in the test with Trypanosoma cruzi; 0% in test [5]. The Percent Effect in test [6] is 13.9%; in the test listed under Homo sapiens, 28.9%; in [7] it was 3.45%; in test [8], 16.1%; in [9], -3.65%.
Consider `CC1CN(C(=O)CN(Cc2ccco2)C2CC2)CCO1` (stereo not drawn), for which the Percent Effect in [1] was -2.04%; in test [2], 0%; in test [3] it was 2.98%; in test [4], -1.26%; in the test on Trypanosoma cruzi, -3.62%; in test [5], 4.84%. The Percent Effect in test [6] is 0.242%; in the test filed under Homo sapiens it was 22.1%; in test [7], 1.91%; in test [8], 2.35%; in test [9], -8.2%.
Regarding `CN(CCc1ccccc1)Cc1cc(C(=O)N2CCN(C)C(=O)C2)no1`, the Percent Effect in [1] was -3.15%; in test [2] it was 19.2%; in [3], -1.8%; in test [4] it was 11%; with Trypanosoma cruzi, 1.19%; in [5], -6.79%. The Percent Effect is 19.3% in test [6]; 5.79% in the test listed under Homo sapiens; 7.29% in test [7]; 23.5% in [8]; -7.74% in test [9].
In the case of `CCCOc1cc(CNC(=O)Nc2cccnc2N2CCCC2)ccn1`, the Percent Effect in [1] was -1.55%; in test [2] it was -2.7%; in test [3], -14.8%; in test [4] it was 5.9%; in the test with Trypanosoma cruzi it was -1.04%; in test [5], 4.81%. The Percent Effect in [6] was 5.77%; in the test filed under Homo sapiens it was 6.16%; in [7], -0.493%; in test [8] it was 3.7%; in [9] it was -5.59%.
Consider `O=C(c1cccnc1O)N(Cc1ccsc1)CC1CCCO1` (stereo not drawn), for which the Percent Effect in [1] was 0.332%; in test [2], 13.5%; in test [3], -1.43%; in [4], 6.53%; with Trypanosoma cruzi, 4.63%; in [5], 12.9%. Besides, the Percent Effect in test [6] is 12.6%; in the test filed under Homo sapiens, 15.9%; in test [7], 5.82%; in test [8], 17.1%; in [9], -0.939%.
